Experimental data taken from the supplement of paper PMC12808144.
Values without a mark were called inactive.

These compounds were tested on Mel-DCC-11 (assay: cell viability relative to DMSO control (fraction of DMSO control); higher = less cytotoxic, active = 0.5 or less). Conditions: 1 µM; 120 h.
How it was run: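 The screen used 384-well plates acoustically pre-spotted with 315 approved anti-cancer drugs from TargetMol, each at 1 µM in duplicate. Into each well went 40 µl of cells, 2500 NHEM-hTERT immortalized melanocytes or 1500 of patient-derived Mel-DCC-11 or its resistant subline Mel-DCC-11-R, and plates were kept 120 h, with the subline also tested alongside 8 µM of its selecting drug. Readout was by ATPlite 1step luminescence. Viability values were normalised to vehicle-treated controls and averaged between duplicates.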

SMILES | cell viability
CCCc1cc(C)[nH]c(=O)c1CNC(=O)c1cc(-c2ccnc(N3CCN(C)CC3)c2)cc2c1cnn2C(C)C | 1.45
C[C@@H](CN1CC(=O)NC(=O)C1)N1CC(=O)NC(=O)C1.Cl [Dexrazoxane HCl] | 1.21
N#CC1(c2ccc(NC(=O)c3cccnc3NCc3ccncc3)cc2)CCCC1 [Apatinib] | 1.03
CS(=O)(=O)CCNCc1ccc(-c2ccc3ncnc(Nc4ccc(OCc5cccc(F)c5)c(Cl)c4)c3c2)o1.Cc1ccc(S(=O)(=O)O)cc1.Cc1ccc(S(=O)(=O)O)cc1.O [Lapatinib ditosylate monohydrate] | 1.13
CC(O)(P(=O)([O-])O)P(=O)([O-])O.[Na+].[Na+] [Sodium etidronate] | 0.955
COc1ccc([C@@H]2CC(=O)c3c(O)cc(O)cc3O2)cc1O [Hesperetin] | 1.01
C[C@H](Nc1ncnc2nc[nH]c12)c1cc2cccc(Cl)c2c(=O)n1-c1ccccc1 [Duvelisib] | 0.965
CCOC(N)=O [Urethane] | 0.892
CC[C@H](Nc1ncnc2[nH]cnc12)c1nc2cccc(F)c2c(=O)n1-c1ccccc1 [Idelalisib] | 0.978
Cc1ccc(-c2ncc(Cl)cc2-c2ccc(S(C)(=O)=O)cc2)cn1 [Etoricoxib] | 1.11
CNC(=O)c1cc(Oc2ccc(NC(=O)Nc3ccc(Cl)c(C(F)(F)F)c3)c(F)c2)ccn1 [Regorafenib] | 0.78
CC(C)(C#N)c1cc(Cn2cncn2)cc(C(C)(C)C#N)c1 [Anastrozole] | 0.836
Nc1cccc2c1C(=O)N(C1CCC(=O)NC1=O)C2=O (centres undefined) [Pomalidomide] | 1.03
Cc1cn(-c2cc(NC(=O)c3ccc(C)c(Nc4nccc(-c5cccnc5)n4)c3)cc(C(F)(F)F)c2)cn1 [Nilotinib] | 1.13
O=c1[nH]c(=O)n([C@H]2C[C@H](O)[C@@H](CO)O2)cc1C(F)(F)F [Trifluridine] | 1.7
CCc1cnn2c(NCc3ccc[n+]([O-])c3)cc(N3CCCC[C@H]3CCO)nc12 [Dinaciclib] | 0.0557 (active)
Cn1cnc2c(F)c(Nc3ccc(Br)cc3F)c(C(=O)NOCCO)cc21 [Binimetinib] | 0.195 (active)
CC1(COc2ccc3c(c2)ncn3-c2ccc3cccc(N4CCC(N)CC4)c3n2)COC1 [Crenolanib] | 1.81
CCCS(=O)(=O)Nc1ccc(F)c(C(=O)c2c[nH]c3ncc(-c4ccc(Cl)cc4)cc23)c1F [Vemurafenib] | 0.983
COc1ccc2cc1Oc1ccc(cc1)C[C@H]1c3cc(c(OC)cc3CCN1C)Oc1c(OC)c(OC)cc3c1[C@H](C2)N(C)CC3 [Tetrandrine] | 0.653
CN(C)C(=O)COC(=O)Cc1ccc(OC(=O)c2ccc(N=C(N)N)cc2)cc1.CS(=O)(=O)O [Camostat mesilate] | 1.03
CCN(CC)C(=S)SSC(=S)N(CC)CC [Disulfiram] | 0.0336 (active)
COC(=O)[C@]12CCC(C)(C)C[C@H]1[C@H]1C(=O)C=C3[C@@]4(C)C=C(C#N)C(=O)C(C)(C)[C@@H]4CC[C@@]3(C)[C@]1(C)CC2 [Bardoxolone Methyl] | 0.711
CC1=C(CC(=O)O)c2cc(F)ccc2/C1=C\c1ccc(S(C)=O)cc1 (centres undefined) [Sulindac] | 0.701
COc1c(OCCCN2CCOCC2)ccc2c1N=C(NC(=O)c1cnc(N)nc1)N1CCN=C21 [Copanlisib] | 0.966
N#CC[C@H](C1CCCC1)n1cc(-c2ncnc3[nH]ccc23)cn1 [(R)-Ruxolitinib] | 1.03
COc1cc(N2CCC(N3CCN(C)CC3)CC2)ccc1Nc1ncc(Cl)c(Nc2ccccc2P(C)(C)=O)n1 [Brigatinib] | 0.988
CC1(C)O[C@H]2CC(=O)OC[C@]23[C@H]2CC[C@@]4(C)[C@H](c5ccoc5)OC(=O)[C@H]5O[C@]54[C@]2(C)C(=O)C[C@@H]13 [Limonin] | 1.1
O=c1cc(-c2ccc(O)cc2)oc2cc(O)cc(O)c12 [Apigenin] | 1.07
